In PubChem BioAssay (EPA / NIEHS) one finds outcome and AC50 data, which are given here for three molecules.

Read-out in assay [1]: C-C motif chemokine 2 (Homo sapiens) (UniProt P13500)
The assay can be described thus: BSK_KF3CT_MCP1: BioMAP Diversity Plus: KF3CT Assay for Monocyte Chemoattractant Protein 1 (MCP1/CCL2) Biomarker Activity (AID 2283073). The note with it: primary human keratinocytes with fibroblasts; actives raise or lower the signal. The method in brief: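 Human keratinocyte plus foreskin fibroblast primary co-culture exposed to chemical for 24 h. MCP-1 levels measured by ELISA. Bidirectional curve fitting relative to DMSO negative control as baseline.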

Read-out in assay [2]: Matrix Metallopeptidase 9 (MMP9), MMP9 (gene 4318)
Put plainly: BSK_KF3CT_MMP9: BioMAP Diversity Plus: KF3CT Assay for Matrix Metallopeptidase 9 (MMP9) Biomarker Activity (AID 2283074). The note with it: primary human keratinocytes with fibroblasts; actives raise or lower the signal. A digest of the protocol: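 Keratinocyte plus foreskin fibroblast human primary skin co-culture was dosed with chemical and MMP-9 was quantified by ELISA 24 h later. Bidirectional curve fitting used DMSO as negative control and activity baseline.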

Read-out in assay [3]: urokinase plasminogen activator (uPA), PLAU (gene 5328)
Put plainly: BSK_KF3CT_uPA: BioMAP Diversity Plus: KF3CT Assay for urokinase plasminogen activator (uPA) Biomarker Activity (AID 2283075). The note with it: primary human keratinocytes with fibroblasts; actives raise or lower the signal. The method in brief:
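Human keratinocyte plus foreskin fibroblast primary co-culture exposed to chemical for 24 h. uPA levels were quantified by ELISA, and activity was fitted bidirectionally against a DMSO negative-control baseline.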

Read-out in assay [4]: CD40, CD40 (gene 958)
Put plainly: BSK_LPS_CD40: BioMAP Diversity Plus: LPS Assay for CD40 Biomarker Activity (AID 2283076). The note with it: primary human HUVEC with PBMC; actives raise or lower the signal. The method in brief: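 Primary human umbilical vein endothelial cells co-cultured with peripheral blood mononuclear cells, LPS-stimulated, were dosed with chemical and read 24 h later. CD40 levels were measured by ELISA and fitted bidirectionally against DMSO as negative control and baseline.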

Read-out in assay [5]: E-selectin (Homo sapiens) (UniProt P16581)
The assay can be described thus: BSK_LPS_Eselectin: BioMAP Diversity Plus: LPS Assay for Eselectin Biomarker Activity (AID 2283077). The note with it: primary human HUVEC with PBMC; actives raise or lower the signal. A digest of the protocol:
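Human umbilical vein endothelial cells co-cultured with peripheral blood mononuclear cells under LPS stimulation; E-selectin measured by ELISA 24 h after chemical dosing. Activity fitted bidirectionally against DMSO as negative control and baseline.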

Read-out in assay [6]: Interleukin-8 (IL8), CXCL8 (gene 3576)
Put plainly: BSK_LPS_IL8: BioMAP Diversity Plus: LPS Assay for Interleukin-8 (IL8) Biomarker Activity (AID 2283078). The note with it: primary human HUVEC with PBMC; actives raise or lower the signal. A digest of the protocol:
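Human umbilical vein endothelial cells co-cultured with PBMC were stimulated with LPS; IL-8 levels were measured by ELISA 24 h after chemical dosing. Activity was fitted bidirectionally against DMSO as negative control and baseline.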

Assay [7] in a line: BSK_LPS_SRB: Viability Assessment in the BioMAP Diversity Plus: LPS Assay (AID 2283079).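 Also: total protein by sulforhodamine B absorbance as a cytotoxicity measure; measured one day after compound addition; fitted in both directions against DMSO so loss or gain of signal counts.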 The note with it: primary human HUVEC with PBMC. The method in brief: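 Human umbilical vein endothelial cells co-cultured with PBMC (LPS system) were dosed for 24 h. Total protein was stained with 0.1% sulforhodamine B after 10% TCA fixation, read at 560 nm, and fitted bidirectionally against DMSO baseline.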

Read-out in assay [8]: Interleukin-1 alpha (IL1a), IL1A (gene 3552)
The assay can be described thus: BSK_LPS_IL1a: BioMAP Diversity Plus: LPS Assay for Interleukin-1 alpha (IL1a) Biomarker Activity (AID 2283080). The note with it: primary human HUVEC with PBMC; actives raise or lower the signal. The method in brief: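 Human umbilical vein endothelial cells co-cultured with peripheral blood mononuclear cells were LPS-stimulated and exposed to test chemicals for 24 h. IL-1 alpha was quantified by ELISA, with bidirectional curve fitting against DMSO as the negative control and baseline.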

Read-out in assay [9]: Monocyte Chemoattractant Protein-1 (MCP1), CCL2 (gene 6347)
Put plainly: BSK_LPS_MCP1: BioMAP Diversity Plus: LPS Assay for Monocyte Chemoattractant Protein-1 (MCP1) Biomarker Activity (AID 2283081). The note with it: primary human HUVEC with PBMC; actives raise or lower the signal. A digest of the protocol:
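HUVEC plus PBMC co-culture (human primary cells, LPS system) exposed to test chemical for 24 h; MCP-1 measured by ELISA. Bidirectional curve fitting against DMSO baseline; parallel SRB total-protein staining flags overt cytotoxicity.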

A short description of assay [10]: BSK_LPS_PGE2: BioMAP Diversity Plus: LPS Assay for Prostaglandin E2 (PGE2) Biomarker Activity (AID 2283082).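 As to AC50: secreted prostaglandin E2 measured by ELISA in LPS-stimulated co-culture.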 The note with it: primary human HUVEC with PBMC; actives raise or lower the signal. The method in brief:
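LPS-activated HUVEC/PBMC co-culture; cmpd dosed, 24 h; PGE2 by ELISA; bidirectional fit vs DMSO; SRB (0.1%, TCA-fixed, 560 nm) in parallel plates for overt cytotox.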

Read-out in assay [11]: Macrophage colony-stimulating factor (MCSF), CSF1 (gene 1435)
The assay can be described thus: BSK_LPS_MCSF: BioMAP Diversity Plus: LPS Assay for Macrophage colony-stimulating factor (MCSF) Biomarker Activity (AID 2283083). The note with it: primary human HUVEC with PBMC; actives raise or lower the signal. A digest of the protocol:
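Human umbilical vein endothelial cells co-cultured with peripheral blood mononuclear cells were exposed to compound for 24 h. M-CSF levels were measured by ELISA, and bidirectional curve fitting used DMSO as the negative control and baseline.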

Read-out in assay [12]: Tissue Factor, F3 (gene 2152)
The assay can be described thus: BSK_LPS_TissueFactor: BioMAP Diversity Plus: LPS Assay for Tissue Factor Biomarker Activity (AID 2283084). The note with it: primary human HUVEC with PBMC; actives raise or lower the signal. A digest of the protocol: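 Human umbilical vein endothelial cells co-cultured with peripheral blood mononuclear cells were dosed and stimulated with LPS. Cell-surface CD142 was quantified by ELISA at 24 h. Activity was fitted bidirectionally against DMSO baseline.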

Read-out in assay [13]: Tumor necrosis factor (Homo sapiens) (UniProt P01375)
The assay can be described thus: BSK_LPS_TNFa: BioMAP Diversity Plus: LPS Assay for Tumour Necrosis Factor alpha (TNFa) Biomarker Activity (AID 2283085). The note with it: primary human HUVEC with PBMC; actives raise or lower the signal. The method in brief: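 Read-out is ELISA of TNFa in primary human endothelial cell–PBMC co-cultures at 24 h after compound. Activity in either direction was fitted against DMSO.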

Read-out in assay [14]: Vascular cell adhesion molecule 1 (VCAM1), VCAM1 (gene 7412)
The assay can be described thus: BSK_LPS_VCAM1: BioMAP Diversity Plus: LPS Assay for Vascular cell adhesion molecule 1 (VCAM1) Biomarker Activity (AID 2283086). The note with it: primary human HUVEC with PBMC; actives raise or lower the signal. The method in brief:
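HUVEC + PBMC co-culture, LPS system; compound 24 h; VCAM-1 by ELISA; bidirectional fit vs DMSO control; parallel SRB (0.1%, TCA-fixed, 560 nm) for cytotoxicity.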

Read-out in assay [15]: CD38, CD38 (gene 952)
The assay can be described thus: BSK_SAg_CD38: BioMAP Diversity Plus: SAg Assay for CD38 Biomarker Activity (AID 2283087). The note with it: primary human HUVEC with PBMC; actives raise or lower the signal. A digest of the protocol:
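Human HUVEC plus PBMC co-culture stimulated with superantigen; CD38 measured by ELISA 24 h after chemical dosing. Fluorescence read-out, bidirectional fit against DMSO; cytotoxicity tracked in parallel by SRB and Alamar Blue.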

Read-out in assay [16]: CD40, CD40 (gene 958)
Put plainly: BSK_SAg_CD40: BioMAP Diversity Plus: SAg Assay for CD40 Biomarker Activity (AID 2283088). The note with it: primary human HUVEC with PBMC; actives raise or lower the signal. A digest of the protocol:
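Human umbilical vein endothelial cells co-cultured with PBMC; CD40 levels measured by ELISA with fluorescence read-out 24 h after chemical dosing. Gain or loss of signal fitted bidirectionally against DMSO baseline.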

Read-out in assay [17]: CD69, CD69 (gene 969)
The assay can be described thus: BSK_SAg_CD69: BioMAP Diversity Plus: SAg Assay for CD69 Biomarker Activity (AID 2283089). The note with it: primary human HUVEC with PBMC; actives raise or lower the signal. A digest of the protocol:
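Endothelial/PBMC co-culture; chemical added; 24 h incubation; CD69 ELISA with fluorescence detection; bidirectional fit vs DMSO.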

Read-out in assay [18]: Monocyte Chemoattractant Protein-1 (MCP1), CCL2 (gene 6347)
Put plainly: BSK_SAg_MCP1: BioMAP Diversity Plus: SAg Assay for Monocyte Chemoattractant Protein-1 (MCP1) Biomarker Activity (AID 2283090). The note with it: primary human HUVEC with PBMC; actives raise or lower the signal. The method in brief: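 MCP-1 levels in the endothelial–PBMC SAg co-culture were quantified by ELISA at 24 h post-dosing; both increases and decreases versus DMSO scored. Cytotoxicity monitored by SRB total protein in parallel cultures.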

Read-out in assay [19]: E-selectin (Homo sapiens) (UniProt P16581)
Put plainly: BSK_SAg_Eselectin: BioMAP Diversity Plus: SAg Assay for Eselectin Biomarker Activity (AID 2283091). The note with it: primary human HUVEC with PBMC; actives raise or lower the signal. The method in brief:
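HUVEC co-cultured with PBMC, compound dosed then read at 24 h; E-selectin measured by ELISA. Activity fitted bidirectionally against DMSO as negative control and baseline.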

Read-out in assay [20]: Transforming growth factor beta 1 (TGFb1), TGFB1 (gene 7040)
Put plainly: BSK_KF3CT_TGFb1: BioMAP Diversity Plus: KF3CT Assay for Transforming growth factor beta 1 (TGFb1) Biomarker Activity (AID 2283072). The note with it: primary human keratinocytes with fibroblasts; actives raise or lower the signal. A digest of the protocol: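 Primary human skin cells (keratinocytes, foreskin fibroblasts) were co-cultured, exposed to test chemical and sampled at 24 h. TGF-b1 levels were measured by ELISA and fitted bidirectionally relative to DMSO.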

Active and inactive are the calls of the source. The calls were made as follows: active = hit-call score of the fitted dose curve at least 0.9, where 1 is the maximum; inactive = score below 0.9.

Sequence of Tumor necrosis factor (Homo sapiens) (P01375 whole entry, looked up): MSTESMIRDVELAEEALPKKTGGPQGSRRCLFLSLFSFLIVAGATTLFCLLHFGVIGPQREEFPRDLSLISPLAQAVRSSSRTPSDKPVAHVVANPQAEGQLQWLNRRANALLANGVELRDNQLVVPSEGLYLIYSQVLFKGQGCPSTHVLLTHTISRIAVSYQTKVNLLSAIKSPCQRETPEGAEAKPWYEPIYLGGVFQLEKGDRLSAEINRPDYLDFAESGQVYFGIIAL
Sequence of E-selectin (Homo sapiens) (P16581 whole entry, looked up): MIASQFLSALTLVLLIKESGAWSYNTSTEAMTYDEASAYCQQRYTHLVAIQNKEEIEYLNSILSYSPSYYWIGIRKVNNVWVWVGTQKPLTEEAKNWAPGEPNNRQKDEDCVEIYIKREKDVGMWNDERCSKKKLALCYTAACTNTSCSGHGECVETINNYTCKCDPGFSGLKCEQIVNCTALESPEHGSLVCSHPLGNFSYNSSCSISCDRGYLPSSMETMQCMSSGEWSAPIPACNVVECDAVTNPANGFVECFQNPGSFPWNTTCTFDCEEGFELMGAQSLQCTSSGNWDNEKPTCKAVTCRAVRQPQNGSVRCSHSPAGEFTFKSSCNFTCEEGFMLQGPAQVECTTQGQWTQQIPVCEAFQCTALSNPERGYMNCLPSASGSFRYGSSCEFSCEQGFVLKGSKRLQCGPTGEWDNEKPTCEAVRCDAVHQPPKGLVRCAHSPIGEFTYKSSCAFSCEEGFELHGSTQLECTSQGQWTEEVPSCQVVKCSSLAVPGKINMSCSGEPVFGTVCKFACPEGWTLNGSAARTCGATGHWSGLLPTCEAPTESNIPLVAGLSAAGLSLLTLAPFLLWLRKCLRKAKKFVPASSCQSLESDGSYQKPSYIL

The AC50 is the concentration at which the activity in the assay is half-maximal. Regarding `CCCCOC(=O)c1ccc(O)cc1`, the result in [1], in assay [2], in assay [3], in [4], in assay [5] and in assay [6] was inactive. Further, the result in [7], in [8], in assay [9], in assay [11], in assay [12] and in [13] was inactive. Also, the outcome in [14], in assay [15], in assay [16], in [17], in assay [18] and in assay [19] was inactive. In addition, the AC50 in [10] was 20 µM (active).
As to `COCC(C)OCC(C)OCC(C)O` (stereo not given), the outcome in assay [20], in assay [1], in [2], in assay [3], in assay [5] and in assay [6] was inactive. For the same molecule, the outcome in assay [7], in assay [8], in [9], in assay [10], in assay [11] and in assay [12] was inactive. Also, the outcome in [13], in [14], in assay [16], in [17], in assay [18] and in assay [19] was inactive.
As for `CC[C@@H]1C[C@H](N(Cc2cc(C(F)(F)F)cc(C(F)(F)F)c2)C(C)=O)c2cc(C(F)(F)F)ccc2N1C(=O)OC(C)C`, the result in assay [20], in [1], in [2], in assay [3], in assay [5] and in [6] was inactive. The outcome in [7], in assay [8], in [9], in assay [10], in assay [11] and in assay [12] was inactive. The result in assay [13], in assay [14], in [16], in [17], in assay [18] and in [19] was inactive.
